# Reference: PubChem BioAssay (Tox21)
# Where “and” joins values, the source holds several entries; their conditions need not be identical. Identical values can stand only once. Records with an inconclusive call do not appear. A call without a number means that no potency is given here. Some structures have more than one record in an assay (separate samples or runs), and their calls can disagree. Calls of active or inactive are those of the source. The call rests on the fitted dose curve; in most records, active means well fitted curve in the direction sought with a large enough effect in the repeat runs; inconclusive means weak or mixed curves; inactive means no such curve, though single readings can be large; an effect the other way counts as inactive or inconclusive.
# Assay: A CellTox Green Cytotoxicity Assay to monitor cytotoxicity in HEK293 cells - 40 hour (AID 1224871); further: nearly all actives have a fitted effect of over 45% in size
# Conditions: CellTox Green fluorescence; series mostly up to 76.8 µM
# Method in brief: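 Cells (HEK293, 600/well) and dye reagent are dispensed together. After 5 h at 37 C, 23 nL compound is pinned in. Plates stay at 37 C for 40 h with fluorescence read at 0h, 8h, 16h, 24h, 32h and 40h.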
# Potency means the concentration at half of the fitted maximal effect.
row,SMILES,Potency
1,O=C(O)C(Cl)(Cl)Cl,inactive
2,COc1ccccc1N,inactive
3,O=P1(N(CCCl)CCCl)NCCCO1 (configuration not stated),inactive
4,CCC(=O)C(CC(C)N(C)C)(c1ccccc1)c1ccccc1 (configuration not stated),inactive
5,CCC[N+]1(C)CCCC1,inactive
6,CC(=O)O,inactive
7,C=CCOC(Cn1ccnc1)c1ccc(Cl)cc1Cl (configuration not stated),55.1 µM (active) and inactive
8,CCCCn1cc[n+](C)c1,inactive
9,O=c1[nH]c(=O)n(Cl)c(=O)n1Cl,inactive
10,OCCOc1ccccc1,inactive
11,Nc1ccc(Cl)cc1,inactive
12,CC(Cl)(Cl)C(=O)O,inactive
13,Cc1cc(-c2ccc(N)c(C)c2)ccc1N,inactive
14,CCCCCCCCCCCCCC[P+](CCCCCC)(CCCCCC)CCCCCC,13.9 µM (active) and 19.7 µM (active)
15,O=S(=O)(O)O,inactive
16,C1CCC(NC2CCCCC2)CC1,inactive
17,COc1ccc(N)cc1,inactive
18,CCCCn1cc[n+](C)c1C,inactive
19,CCNc1nc(Cl)nc(NCC)n1,inactive
20,CCCCCCn1cc[n+](C)c1,inactive
21,O=C(O)c1nc(Cl)ccc1Cl,inactive
22,O=[N+]([O-])O,inactive
23,O=C(O)CCl,inactive
24,O=C(O)CC(O)(CC(=O)O)C(=O)O,inactive
25,O=C(O)C(Cl)Cl,inactive
26,CCCCCCCCn1cc[n+](C)c1,19.4 µM (active) and 49.5 µM (active)
27,Nc1ccc(-c2ccc(N)c(Cl)c2)cc1Cl,inactive and 43.6 µM (active)
28,COP(=O)(OC)C(O)C(Cl)(Cl)Cl (configuration not stated),inactive
29,CCC[N+]1(C)CCCCC1,inactive

# Assay: qHTS RealTime-Glo MT Cell Viability Assay in HepG2 cells - 8 hour (AID 1224873); further: nearly all actives have a fitted effect of over 55% in size
# Conditions: RealTime-Glo luminescence; series mostly up to 76.8 µM
# Method in brief: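 HepG2 cells (600/well) mixed with RealTime-Glo MT reagent, settled 5 h at 37 C/5% CO2 before compound addition. Nonlytic NanoLuc luminescence from viable-cell prosubstrate reduction read repeatedly during 40 h treatment at 37 C.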
row,SMILES,Potency
1,O=C(O)C(Cl)(Cl)Cl,inactive
2,CCCCCCCCCCCCn1cc[n+](C)c1,49.4 µM (active) and inactive
3,COc1ccccc1N,inactive
4,Oc1cccc2cccnc12,inactive
5,O=P1(N(CCCl)CCCl)NCCCO1 (configuration not stated),inactive
6,CCC(=O)C(CC(C)N(C)C)(c1ccccc1)c1ccccc1 (configuration not stated),inactive
7,CCC[N+]1(C)CCCC1,inactive
8,CCCCCCCCCCn1cc[n+](C)c1,inactive
9,CC(=O)O,inactive
10,C=CCOC(Cn1ccnc1)c1ccc(Cl)cc1Cl (configuration not stated),inactive
11,CCCCn1cc[n+](C)c1,inactive
12,O=c1[nH]c(=O)n(Cl)c(=O)n1Cl,inactive
13,CCCCCCCCCCCCOS(=O)(=O)O,inactive
14,OCCOc1ccccc1,inactive
15,Nc1ccc(Cl)cc1,inactive
16,CC(Cl)(Cl)C(=O)O,inactive
17,Cc1cc(-c2ccc(N)c(C)c2)ccc1N,inactive

row,SMILES,Potency
1,CCCCCCCCCCCCCC[P+](CCCCCC)(CCCCCC)CCCCCC,17.5 µM (active) and 19.7 µM (active) and inactive
2,O=S(=O)(O)O,inactive
3,C1CCC(NC2CCCCC2)CC1,inactive
4,COc1ccc(N)cc1,inactive
5,CCCCn1cc[n+](C)c1C,inactive
6,CCNc1nc(Cl)nc(NCC)n1,inactive
7,CCCCCCn1cc[n+](C)c1,inactive
8,O=C(O)c1nc(Cl)ccc1Cl,inactive
9,O=[N+]([O-])O,inactive
10,O=C(O)CCl,inactive
11,O=C(O)CC(O)(CC(=O)O)C(=O)O,inactive
12,O=C(O)C(Cl)Cl,inactive
13,CCCCCCCCn1cc[n+](C)c1,inactive
14,Nc1ccc(-c2ccc(N)c(Cl)c2)cc1Cl,inactive and 43.6 µM (active)
15,COP(=O)(OC)C(O)C(Cl)(Cl)Cl (configuration not stated),inactive
16,CCC[N+]1(C)CCCCC1,inactive
